Laboratory results published in the supplement of paper PMC9135407.
Where a name gives a salt, the structure may show the parent alone. Hit rate of the full screen: of about 5,800 compounds, about 620 (11%) showed activity. The list comes from a sample in which actives are over-represented; it also holds similar structures and randomly drawn compounds. A number with no mark means an inactive call.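 Rule for the calls: active = score above a cut-off or among the top three wells of a plate; in these data no inactive exceeds 0.85.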

Tested on: primary human hepatic stellate cells (donor 1)
Experiment: scaled lipid accumulation score (0 = DMSO-like, 1 = nortriptyline-like); higher = stronger HSC inactivation (lipid re-accumulation), active = hit call of the paper
Settings: 48 h
Experimental: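 Primary lipid accumulation screen in primary human hepatic stellate cell myofibroblasts (donor 1, passage 8) in 384-well plates. 100 nL of library compound was pin-transferred into 30 µL medium in duplicate, and cells were treated for 48 h. The 'Scaled' score combines distance from plate baseline, toxicity and reproducibility penalties, and is normalised to nortriptyline (positive) and DMSO (negative) controls on each plate. A hit is defined as scaled >0.85 or among the top 3 wells per plate.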

[1] = library stock concentration: 10 mM
[2] = library stock concentration: 1 mM
[3] = library stock concentration: 3.33 mM

Clc1ccc(N2CC3CCC(C2)N3)nn1
scaled lipid accumulation score [1]: ≤ -0.07

C[N+]1(C)[C@@H]2CC(OC(=O)[C@H](CO)c3ccccc3)C[C@H]1[C@@H]1O[C@@H]12 (single isomer, unassigned; (-)) [(-)-Scopolamine methyl nitrate]
scaled lipid accumulation score [1]: ≤ 0

CCN(CC)CCO[C@H]1CC[C@@]2(C)C(=CC[C@@H]3[C@@H]2CC[C@]2(C)C(=O)CC[C@@H]32)C1.Cl
scaled lipid accumulation score [1]: 1.39 (active)

CC(=O)O[C@H]1CC[C@@]2(C)C(=CC[C@@H]3[C@@H]2CC[C@]2(C)C(=O)CC[C@@H]32)C1 [Dehydroisoandosterone 3-acetate]
scaled lipid accumulation score: ≤ 0

CCN(CC)CCO[C@H]1CC[C@@]2(C)C(=CC[C@@H]3[C@@H]2CC[C@]2(C)C(=O)CC[C@@H]32)C1
scaled lipid accumulation score [2]: 0.116

CC(=O)O[C@H]1CC[C@@]2(C)C(=CC[C@@H]3[C@@H]2CC[C@]2(C)C(=O)CC[C@@H]32)C1 [Prasterone acetate]
scaled lipid accumulation score [1]: 0.103

CC(C)NC(C)Cc1ccc(I)cc1 (stereo unspecified) [Iofetamine hydrochloride]
scaled lipid accumulation score [1]: 0.757

COP(=S)(OC)Oc1ccc(SC)c(C)c1
scaled lipid accumulation score [1]: ≤ 0

CO[C@H](C)[C@](O)(C(=O)OCC1=CCN2CC[C@H](O)[C@@H]12)C(C)C [Heliotrine]
scaled lipid accumulation score: ≤ 0

CO/C1=C\C(C)=C\[C@@H](C)[C@@H](O)[C@@H](C)C/C(C)=C/C=C/[C@H](OC)[C@@H]([C@@H](C)[C@@H](O)[C@H](C)[C@@]2(O)C[C@@H](O)[C@H](C)[C@@H](C(C)C)O2)OC1=O [Bafilomycin A1]
scaled lipid accumulation score (library stock concentration: 800 uM): 1.08 (active)

CCCN(CCC)C1CCc2cccc(O)c2C1 (stereo unspecified)
scaled lipid accumulation score [1]: ≤ -0.07

CCCN(CCC)C1CCc2cccc(O)c2C1 (stereo unspecified) [8-Hydroxy-DPAT hydrobromide]
scaled lipid accumulation score [1]: 0.055

O=C(O)CCC(CP(=O)(O)O)C(=O)O (stereo unspecified) [PMPA (NAALADase inhibitor)]
scaled lipid accumulation score [1]: ≤ -0.006

CCCCC/C=C\C/C=C\C/C=C\C/C=C\CCCC(=O)NCCCC(=O)O [N-Arachidonoyl-.gamma.-Aminobutyric Acid]
scaled lipid accumulation score [2]: 0.032

CCN1C[C@]2(COC)CC[C@H](OC)[C@]34C5C[C@@H]6[C@@H](OC)C[C@@]7(OCO[C@@]7(C13)[C@@H](O)C24)C5[C@H]6OC (stereo partly specified) [Delcorine]
scaled lipid accumulation score: ≤ 0

CN(C)C(=S)SSC(=S)N(C)C [Thiram] [listing 1 of 2 here]
scaled lipid accumulation score (library stock concentration: 8.3 mM): 0.965 (active)

CN(C)C(=S)SSC(=S)N(C)C [Thiram] [listing 2 of 2 here]
scaled lipid accumulation score [1]: 0.163

Ic1ccccc1CNC1C2CCN(CC2)C1C(c1ccccc1)c1ccccc1 [L-703,606 oxalate salt hydrate]
scaled lipid accumulation score [1]: 0.063

CN1CCC(c2ccc(F)cc2)C(COc2ccc3c(c2)OCO3)C1 (stereo unspecified)
scaled lipid accumulation score (library stock concentration: 9.7 mM): 0.664

CCCCCC(/C=C/C=O)OO (stereo unspecified) [4-hydroperoxy 2-Nonenal]
scaled lipid accumulation score [2]: 0.019

COC(=O)[C@]1(O)C[C@@H]2O[C@@]1(C)n1c3ccccc3c3c4c(c5c6ccccc6n2c5c31)C(=O)NC4 [K-252a, Nocardiopsis sp.]
scaled lipid accumulation score [3]: 0.362

O=C1NC(=O)c2c1c1c3ccccc3n3c1c1c2c2ccccc2n1C1CCC3O1
scaled lipid accumulation score [1]: 1.3 (active)

O=C1NC(=O)c2c1c1c3ccccc3n3c1c1c2c2ccccc2n1[C@H]1CC[C@@H]3O1
scaled lipid accumulation score [3]: 0.338

Cc1sc2c(c1C)C(c1ccc(Cl)cc1)=N[C@H](CC(=O)OC(C)(C)C)c1nnc(C)n1-2
scaled lipid accumulation score (library stock concentration: 80 uM): ≤ 0 | scaled lipid accumulation score (library stock concentration: 400 uM): ≤ 0 | scaled lipid accumulation score (library stock concentration: 2 mM): ≤ 0 | scaled lipid accumulation score [1]: ≤ 0

CC[C@@]1(O)C[C@H](O[C@H]2C[C@H](N(C)C)[C@H](O)[C@H](C)O2)c2c(cc3c(c2O)C(=O)c2c(O)ccc(O)c2C3=O)[C@H]1C(=O)OC [Pyrromycin]
scaled lipid accumulation score [1]: ≤ 0

C[C@@H]1O[C@@H](O[C@@H]2C=C3CC[C@@H]4[C@H](CC[C@]5(C)[C@@H](c6ccc(=O)oc6)CC[C@]45O)[C@@]3(C)CC2)[C@H](O)[C@H](O)[C@H]1O [Proscillaridin A]
scaled lipid accumulation score: 0.768

C[C@@H]1O[C@@H](O[C@H]2C[C@@H](O)[C@]3(CO)[C@H]4[C@H](O)C[C@]5(C)[C@@H](C6=CC(=O)OC6)CC[C@]5(O)[C@@H]4CC[C@]3(O)C2)[C@H](O)[C@H](O)[C@H]1O [Ouabain] [listing 1 of 2 here]
scaled lipid accumulation score (library stock concentration: 8.6 mM): 0.734

C[C@@H]1CC[C@@]2(OC1)O[C@H]1C[C@H]3[C@@H]4CC=C5C[C@@H](O[C@@H]6O[C@H](CO)[C@@H](O[C@@H]7O[C@@H](C)[C@H](O)[C@@H](O)[C@H]7O)[C@H](O)[C@H]6O[C@@H]6O[C@@H](C)[C@H](O)[C@@H](O)[C@H]6O)CC[C@]5(C)[C@H]4CC[C@]3(C)[C@H]1[C@@H]2C [Dioscin]
scaled lipid accumulation score [3]: 0.577 | scaled lipid accumulation score [1]: 0.255

C[C@@H]1O[C@@H](O[C@@H]2C[C@@H](O)[C@]3(CO)[C@H]4[C@H](O)C[C@]5(C)[C@@H](C6=CC(=O)OC6)CC[C@]5(O)[C@@H]4CC[C@]3(O)C2)[C@H](O)[C@H](O)[C@H]1O [Ouabain]
scaled lipid accumulation score [1]: 1 (active)

C[C@@H]1O[C@@H](O[C@H]2C[C@@H](O)[C@]3(CO)[C@H]4[C@H](O)C[C@]5(C)[C@@H](C6=CC(=O)OC6)CC[C@]5(O)[C@@H]4CC[C@]3(O)C2)[C@H](O)[C@H](O)[C@H]1O [Ouabain] [listing 2 of 2 here]
scaled lipid accumulation score [1]: 1.13 (active)

C[C@@H]1O[C@@H](O[C@H]2C[C@@H](O)[C@]3(CO)C4C(CC[C@]3(O)C2)[C@@]2(O)CC[C@H](C3=CC(=O)OC3)[C@@]2(C)C[C@H]4O)[C@H](O)[C@H](O)[C@H]1O (stereo partly specified) [Ouabain]
scaled lipid accumulation score [1]: 0.993 (active)

C[C@@H]1O[C@@H](O[C@H]2C[C@@H](O)[C@]3(CO)[C@@H]4C(CC[C@]3(O)C2)[C@@]2(O)CC[C@H](C3COC(=O)C3)[C@@]2(C)C[C@H]4O)[C@H](O)[C@H](O)[C@H]1O (stereo partly specified) [Dihydroouabain]
scaled lipid accumulation score [1]: 0.964 (active)
